# Source: PubChem BioAssay (several laboratories)
# CYP2C9 act = human CYP2C9 activators, primary screen, biochemical, luminescence; AID 1024, 2008; recombinant CYP2C9, luciferin-H conversion; active compounds read high; factor 1 = untreated enzyme, 0 = blocked; 1.4% of 96,000 active; Cytochrome P450 2C9 (Homo sapiens), P11712; activation factor at 5 µM;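 active = activation factor of 2 or more for CYP2C9 at a 5 µM dose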;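 also: 0 = sulfaphenazole-blocked wells and 1 = vehicle-only wells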
# CYP2C19 activ = human CYP2C19 activators, primary screen, biochemical, luminescence; AID 1025, 2008; activation factor at 5 µM; 96,000 tested, under 10 active; recombinant CYP2C19, luciferin-H EGE luminescence; active compounds read high; 0 = fully inhibited enzyme, 1 = untreated enzyme;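 active = activation factor of at least 2 at 5 µM in the primary screen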;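 also: 0 = wells with 2.5 mM tranylcypromine and 1 = vehicle-only wells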
# CYP2C19 inhib = blockers of cytochrome P450 2C19 activity – biochemical, luminescence, ADME assay, primary screen; P33261; CYP2C19 Supersomes, luciferin-H EGE luminescence, 30 min; inhibition, % at 5 µM; 21% of 96,000 active;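 active = CYP2C19 inhibition above a set limit at 5 µM in the primary screen, cut at about 50% in these data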;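 also: plate controls were negative control wells for no effect and 2.5 mM tranylcypromine positive control for full effect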
# sEH activator = soluble epoxide hydrolase activators, primary screen, biochemical, human sEH; purified human sEH enzymatic activity, activator screen; activation, % at 2 µM; 0.04% of 91,000 active; AID 717, 2007; in the data active = activation above about 37%
# Target sequence (P34913 whole entry, looked up): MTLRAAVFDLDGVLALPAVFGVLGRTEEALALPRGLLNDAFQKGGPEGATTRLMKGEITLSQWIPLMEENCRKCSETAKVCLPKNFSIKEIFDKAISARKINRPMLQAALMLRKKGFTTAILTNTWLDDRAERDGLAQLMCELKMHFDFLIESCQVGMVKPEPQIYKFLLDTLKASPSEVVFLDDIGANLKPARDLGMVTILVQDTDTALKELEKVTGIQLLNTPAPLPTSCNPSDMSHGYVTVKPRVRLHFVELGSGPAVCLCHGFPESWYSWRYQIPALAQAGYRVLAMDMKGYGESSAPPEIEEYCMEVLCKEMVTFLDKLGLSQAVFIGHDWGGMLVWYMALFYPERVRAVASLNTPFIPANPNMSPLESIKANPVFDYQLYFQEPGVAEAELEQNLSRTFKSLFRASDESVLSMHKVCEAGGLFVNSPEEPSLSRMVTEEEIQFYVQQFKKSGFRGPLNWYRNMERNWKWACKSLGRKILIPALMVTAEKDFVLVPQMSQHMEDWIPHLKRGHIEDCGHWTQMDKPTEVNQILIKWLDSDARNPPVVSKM
# sEH inh = soluble epoxide hydrolase inhibitors, primary screen, biochemical, human sEH; Bifunctional epoxide hydrolase 2 (Homo sapiens), P34913; recombinant human sEH enzymatic activity assay; inhibition, % at 2 µM; 0.34% of 91,000 active; AID 707, 2007; in the data active = inhibition above about 80%
# CYP2C9 inh = blockers of cytochrome P450 2C9 activity – biochemical, luminescence, ADME assay, primary screen; P11712; CYP2C9 Supersomes, luciferin-H conversion; inhibition, % at 5 µM; 20% of 96,000 active;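 active = blocking of liver enzyme CYP2C9 beyond about 50% at 5 µM, limit read from the data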
# Active calls of the source: *; · = no result shown. Compounds with a hit are over-represented: about 27% of the library has one in this group of screens.
SMILES,CYP2C9 act,CYP2C19 activ,CYP2C19 inhib,sEH activator,sEH inh,CYP2C9 inh
O=C1CSC(c2ccccn2)N1c1ccc(Cl)c(Cl)c1 (stereo unspecified),0.9,0.4,63*,4,-1,9
Cc1cc(C)cc(NC(=O)c2cccn2-c2ncc(C(F)(F)F)cc2Cl)c1,0.8,0.5,50,-8,10,20
COc1cc(O)c2c(c1)OC(C)(C)CC2=O,1.1,1,5,4,-1,-8
CCCCNC(=O)C(=O)NC(C)CCc1ccccc1 (stereo unspecified),0.9,0.8,20,0,2,6
CCc1nnc(NC(=O)c2c(C)nn(-c3ccccc3)c2Cl)s1,0.7,1,4,·,·,26
Cc1cccc(NC(=O)c2sc3nc(-c4ccccc4)cn3c2C)n1,0.3,0.5,55*,-14,15,65*
Cc1c(C(=O)N2CCCCCC2)oc2ccccc12,0.8,0.1,91*,1,0,21
O=C(CCCn1c(SCC(=O)NCC2CCCO2)nc2ccccc2c1=O)NCc1ccccc1 (stereo unspecified),0.4,0.7,29,-25,22,56*
c1ccc(CCn2c(C3CC3)nc3ccccc32)cc1,0.3,0,98*,1,0,66*
Cc1ccc(S(=O)(=O)Cn2cnnn2)cc1,1,0.9,10,·,·,3
Cc1ccc(NC(=O)N(Cc2cccnc2)Cc2ccco2)cc1C,0.2,0,96*,-24,23,78*
COC(=O)c1ccccc1NC(=S)NC(=O)COc1ccccc1,0.8,0.9,9,12,-13,18
CCc1cc2c(=O)n(Cc3ccco3)c(SCC(=O)N3CCCc4ccccc43)nc2s1,0.1,0.7,34,0,0,87*
COc1ccc(OC)c(S(=O)(=O)Nc2ccccc2C(=O)O)c1,1,1.1,-13,-4,6,3
CC1CCN(CC(=O)n2c3c(c4ccccc42)CCCC3)CC1,1.3,0.3,68*,-2,5,-29
COc1ccc(CNc2nc3nc(C)c(Cl)c(=O)n3[nH]2)cc1OC,0.2,1.1,-14,8,-8,76*
O=C(NCc1cccnc1)c1cc(-c2ccco2)on1,0.7,0.9,9,·,·,34
COc1ccc(NS(=O)(=O)c2ccc(C)c(C(=O)O)c2)cc1,0.9,1,-4,9,-11,9
c1ccc(-c2nn3c(C4COc5ccccc5O4)nnc3s2)cc1 (stereo unspecified),·,·,·,10,-7,·
CCCNC(=O)c1cc(S(=O)(=O)N2CCc3ccccc32)ccc1F,·,·,·,-15,18,·
O=C(OCCN1CCOCC1)C(c1ccccc1)c1ccccc1,0.4,0.3,70*,·,·,56*
O=C1CC(c2ccccc2)Cc2nc(N3CCc4ccccc43)ncc21 (stereo unspecified),·,·,·,21,-24,·
CCn1nc(NC(=O)c2ccccn2)c2cc3cccc(C)c3nc21,0.9,1,2,13,-14,7
O=C1CC(c2ccccc2)Cc2nc3ncnn3cc21 (stereo unspecified),0.9,0,99*,0,-1,7
Cc1nc2c(C(=O)NCCC3=CCCCC3)c[nH]n2c(=O)c1Cl,0.4,1.1,-8,2,-5,56*
SMILES,CYP2C9 act,CYP2C19 activ,CYP2C19 inhib,sEH activator,sEH inh,CYP2C9 inh
CC(C)CNC(=O)COc1ncnc2ccccc12,0.8,1,-1,-5,7,19
Cc1cc2c(c(=O)n1CCN(C)C)C(c1ccncc1)C(C#N)=C(N)O2 (stereo unspecified),1.1,1.1,-12,-8,12,-14
CCOc1ccc(C2C(C#N)=C(N)SC(N)=C2C#N)cc1OC,0.1,0.5,54*,·,·,91*
CCOC(=O)c1cc2sccc2n1CC(=O)N1CCCc2ccccc21,0.1,0,98*,19,-18,94*
O=C(NCCO)c1ccc2[nH]c3ccccc3c2c1,0.8,0.1,91*,9,-9,16
c1ccc(-c2ccccc2OCCn2cncn2)cc1,1.8,0,97*,-6,6,-80
CCCCn1c(=O)n(CC(=O)Nc2c(CC)cccc2CC)c(=O)c2c1nc(CO)n2CCC,0.8,1.1,-5,12,-11,22
COC(=O)c1ccc(NC(=O)CN2CCN(c3cccc(Cl)c3)CC2)cc1,0.2,0.4,61*,5,-2,76*
CCC1CCCCN1CC(=O)Nc1cc(C)nn1-c1nc(C)cc(C)n1 (stereo unspecified),0.1,0.5,52*,-13,16,93*
CS(=O)(=O)N(CC(=O)NC1CC1)c1cccc(F)c1,1,0.1,88*,-6,9,-5
O=C(Nc1ccc(Nc2ccccc2)cc1)c1ccco1,0.2,0.3,67*,-2,2,82*
CCOc1ccccc1OCC(=O)NN1Cc2ccccc2C1=N,1.3,1,4,9,-8,-26
Cc1ccc(S(=O)(=O)Cn2nnnc2C(c2ccccc2)N2CCN(c3ccccc3)CC2)cc1 (stereo unspecified),·,·,·,3,-2,·
CC(=O)c1cc2c(cc1NC(=O)CN1CCCCC1C)OCO2 (stereo unspecified),0.9,0.6,42,5,-7,7
CC(C(=O)Nc1nc2ccccc2[nH]1)N1C(=O)C2CC=CCC2C1=O (stereo unspecified),0.7,0.9,14,3,-4,34
CCN(CC)C(=O)c1c(NC(=O)c2ccccc2)sc(C)c1C,0.8,0.3,73*,-20,22,24
Cc1ccccc1C(=O)N1CCC(C(=O)Nc2cccc(F)c2)CC1,0.5,0.7,32,-8,10,51*
CCc1sc(N2C(=O)C3C4CCC(C4=C(C)C)C3C2=O)nc1-c1ccccc1 (stereo unspecified),1.3,0.9,15,-10,11,-33
CC(C)C(c1nnnn1C1CCCC1)N1CCc2ccccc21 (stereo unspecified),0.4,0.7,30,-4,5,57*
CCC1(C)OC(=O)N2CCc3c(C)[nH]c4c(C)ccc(c34)C21C (stereo unspecified),0.3,0.3,69*,-14,14,70*
CSCc1cc(N2CCOCC2)nc(SCc2ccc(Cl)c(Cl)c2)n1,0.5,0.5,53*,-12,10,49
CCOc1ccc2nc(NC(=O)CSc3nc4ccccc4c(=O)n3Cc3ccco3)sc2c1,0.7,0.7,26,·,·,32
C=CCNC(=O)/C(=C\C=C\c1ccccc1)NC(=O)c1ccc(OCCCC)cc1,0.6,0.8,18,10,-11,36
CCOC(=O)N1CCC(NC(=O)CN2C(=O)CCSc3ccccc32)CC1,0.9,0.9,12,·,·,8
Cc1cnn(C(=S)NCc2ccc(Cl)cc2)c1,·,·,·,9,-11,·
COc1ccc(N(CC(=O)Nc2cccc(C(=O)O)c2)S(=O)(=O)c2c(C)noc2C)cc1,0.3,1,4,·,·,68*
